HP1b chromo inh – HTS for Inhibitors of HP1-beta Chromodomain Interactions with Methylated Histone Tails. Chromobox protein homolog 1 (Homo sapiens), P83916. Potency, µM (highest dose often 114 µM), inactives show at the highest dose activity change, negative = inhibition, hits mostly inhibitors. actives 0.56% (n = 390,000). AID 540317, 2011. AlphaScreen HP1-beta / biotin-H3K9me3 peptide binding; note: nearly all actives have a fitted effect of over 70% in size
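AlphaScreen: HP1-beta (50 nM) preformed 30 min with biotin-H3(1-18)K9me3 peptide (50 nM) in PBS pH 7.4, 0.01% Tween-20. Compound added for 30 min at RT, then streptavidin donor/nickel chelate acceptor beads (10 ug/mL) for 30 min.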
G9a inh – qHTS Assay for Inhibitors of Histone Lysine Methyltransferase G9a; G9a H3K9 monomethylation, AlphaScreen, 2 h; Histone-lysine N-methyltransferase EHMT2 (Homo sapiens), Q96KQ7; Potency, µM (top dose mostly 102 µM), without a hit: at the top dose activity, negative = inhibition, most hits filed as inhibitors; actives 8.8% (n = 350,000); note: % is set by controls: 0 for no effect and ±100 for the full control effect; nearly all actives have a fitted effect of over 75% in size
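G9a (20 nM) was preincubated 15 min with compound, then reacted 2 h at room temperature with 500 nM biotin-H3K9 peptide and 20 µM SAM. Monomethyl-H3K9 detected by AlphaScreen using anti-H3K9me1 antibody.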
BAZ2B block – qHTS Assay for Inhibitors of BAZ2B; AID 504333, 2011; actives 4.4% (n = 360,000); Potency, µM (titrated, usually from 114 µM), for the others: at the top dose activity change, negative = inhibition, hits mostly inhibitors; AlphaScreen BAZ2B-H3K14Ac peptide displacement; note: % is set by controls: 0 for no effect and ±100 for the full control effect; nearly all actives have a fitted effect of over 60% in size
Target sequence (Q9UIF8 whole entry, looked up): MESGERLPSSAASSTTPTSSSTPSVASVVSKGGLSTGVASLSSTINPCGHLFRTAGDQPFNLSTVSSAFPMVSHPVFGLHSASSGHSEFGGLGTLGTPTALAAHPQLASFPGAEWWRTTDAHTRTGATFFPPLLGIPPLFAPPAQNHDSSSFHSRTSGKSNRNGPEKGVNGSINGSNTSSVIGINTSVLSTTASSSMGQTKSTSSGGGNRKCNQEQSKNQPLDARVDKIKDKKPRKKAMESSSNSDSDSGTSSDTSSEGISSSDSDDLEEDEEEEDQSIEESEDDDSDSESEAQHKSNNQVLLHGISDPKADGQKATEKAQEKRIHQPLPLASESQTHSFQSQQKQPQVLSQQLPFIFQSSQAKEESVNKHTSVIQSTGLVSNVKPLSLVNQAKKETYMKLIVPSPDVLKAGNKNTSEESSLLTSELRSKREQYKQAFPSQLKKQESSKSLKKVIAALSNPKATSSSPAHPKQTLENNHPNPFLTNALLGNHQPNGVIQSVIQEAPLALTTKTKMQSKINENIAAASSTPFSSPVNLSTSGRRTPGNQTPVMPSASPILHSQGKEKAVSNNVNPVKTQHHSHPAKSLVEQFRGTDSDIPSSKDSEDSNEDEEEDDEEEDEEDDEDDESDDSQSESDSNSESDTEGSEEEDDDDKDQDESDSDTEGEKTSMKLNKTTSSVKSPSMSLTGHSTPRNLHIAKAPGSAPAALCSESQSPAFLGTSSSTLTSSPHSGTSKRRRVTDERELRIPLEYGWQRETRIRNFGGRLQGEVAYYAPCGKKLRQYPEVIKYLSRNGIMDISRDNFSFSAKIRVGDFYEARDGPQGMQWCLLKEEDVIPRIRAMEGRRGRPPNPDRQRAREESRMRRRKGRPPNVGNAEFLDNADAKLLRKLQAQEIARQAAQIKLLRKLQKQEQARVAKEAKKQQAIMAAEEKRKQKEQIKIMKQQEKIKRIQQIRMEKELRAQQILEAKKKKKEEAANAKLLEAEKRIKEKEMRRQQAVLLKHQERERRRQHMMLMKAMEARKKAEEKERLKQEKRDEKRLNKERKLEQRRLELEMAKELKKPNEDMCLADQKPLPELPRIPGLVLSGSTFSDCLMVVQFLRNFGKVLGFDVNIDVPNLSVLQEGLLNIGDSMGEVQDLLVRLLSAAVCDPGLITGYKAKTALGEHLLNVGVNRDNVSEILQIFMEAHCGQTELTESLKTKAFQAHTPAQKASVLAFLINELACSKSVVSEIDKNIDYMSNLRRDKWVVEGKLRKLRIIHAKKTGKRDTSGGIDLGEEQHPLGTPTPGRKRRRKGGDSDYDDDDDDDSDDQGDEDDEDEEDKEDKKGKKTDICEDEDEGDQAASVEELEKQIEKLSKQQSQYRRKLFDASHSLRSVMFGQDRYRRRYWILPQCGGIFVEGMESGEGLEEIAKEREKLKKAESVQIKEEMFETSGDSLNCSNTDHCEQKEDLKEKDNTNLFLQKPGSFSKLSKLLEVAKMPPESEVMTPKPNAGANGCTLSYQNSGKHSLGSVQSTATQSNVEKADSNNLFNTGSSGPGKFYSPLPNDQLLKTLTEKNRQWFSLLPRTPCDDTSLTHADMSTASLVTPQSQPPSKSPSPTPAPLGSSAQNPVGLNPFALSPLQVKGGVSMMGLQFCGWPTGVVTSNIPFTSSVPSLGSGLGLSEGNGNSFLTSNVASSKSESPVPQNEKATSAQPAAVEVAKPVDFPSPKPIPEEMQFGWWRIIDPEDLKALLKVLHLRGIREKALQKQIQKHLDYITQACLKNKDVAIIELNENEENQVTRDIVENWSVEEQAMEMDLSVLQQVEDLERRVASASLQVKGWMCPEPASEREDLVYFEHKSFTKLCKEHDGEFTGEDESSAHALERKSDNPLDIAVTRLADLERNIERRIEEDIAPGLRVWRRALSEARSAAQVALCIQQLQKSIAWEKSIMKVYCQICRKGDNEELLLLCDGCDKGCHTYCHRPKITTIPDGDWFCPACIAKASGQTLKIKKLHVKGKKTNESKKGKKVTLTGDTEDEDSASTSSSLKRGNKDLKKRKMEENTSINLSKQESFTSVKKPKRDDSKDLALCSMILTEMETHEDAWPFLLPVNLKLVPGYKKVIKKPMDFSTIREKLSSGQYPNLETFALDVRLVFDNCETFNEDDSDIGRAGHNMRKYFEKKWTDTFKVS
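Inhibition is scored as reduced AlphaScreen emission. The BAZ2B/b-H3(5-23)K14Ac complex (50 nM each) in PBS pH 7.4, 0.01% Tween-20 meets compound (up to 110 uM) for 30 min at RT before bead addition.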
Sfp inh – qHTS Assay for Inhibitors of Bacillus subtilis Sfp phosphopantetheinyl transferase (PPTase); 4'-phosphopantetheinyl transferase ffp (Bacillus subtilis), Q9F4F7; Biochemical Sfp PPTase activity, qHTS; Potency, µM, inactives show largest response in the series, negative = inhibition, hits mostly inhibitors; actives 3.5% (n = 310,000); AID 1490, 2009;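 note: the enzyme is Sfp with the accession as filed and its product quenches rhodamine fluorescence; 0% = enzyme reaction without inhibitor and -100% = no enzyme wells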
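Compounds were incubated with enzyme (final 15 nM) for 15 min at room temperature before substrate addition started the reaction. Fluorescence at 525 nm excitation, 598 nm emission was recorded immediately and after 30 minutes.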
JMJD2A Tudor inh – qHTS Assay for Inhibitors of JMJD2A-Tudor Domain. AlphaScreen JMJD2A-Tudor / H3K4me3 peptide binding. AID 504339, 2011. actives 4.4% (n = 390,000). Lysine-specific demethylase 4A (Homo sapiens), O75164. Potency, µM (titrated, usually from 114 µM), without a hit: at the highest dose activity change, negative = inhibition, usual class: inhibitors; note: % is set by controls: 0 for no effect and ±100 for the full control effect; nearly all actives have a fitted effect of over 50% in size
L3MBTL1 block – qHTS Assay for the Inhibitors of L3MBTL1; Lethal(3)malignant brain tumor-like protein 1 (Homo sapiens), Q9Y468; AlphaScreen L3MBTL1–H3K9me1 peptide binding; Potency, µM (highest dose often 57.1 µM), for inactives: at the top dose activity, negative = inhibition, hits mostly inhibitors; actives 0.66% (n = 230,000); AID 485360, 2010; note: % is set by controls: 0 for no effect and ±100 for the full control effect; nearly all actives have a fitted effect of over 60% in size
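L3MBTL1 (50 nM) pre-complexed 30 min with biotinylated H3(1-15)K9me1 peptide (75 nM), then compounds added for 30 min at room temperature; AlphaScreen streptavidin donor/nickel chelate acceptor beads (10 ug/mL final) read after 30 min dark incubation.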
An asterisk follows results filed as active; u = inconclusive; x = no result shown; ! = repeats disagree; [ ] = dose if it differs, or a comment. This is a sample that favours compounds with a hit; in the whole collection about 12% have one here. Calls come from the whole dose curve; as a rule, active = well fitted curve in the direction sought with a large enough effect; inconclusive = small, poorly fitted or top-dose-only effect, or another doubt; inactive = no such curve, though single readings can be large; an effect the other way counts as inactive or inconclusive. Potency is the fitted concentration of half-maximal effect.

SMILES	HP1b chromo inh	G9a inh	BAZ2B block	Sfp inh	JMJD2A Tudor inh	L3MBTL1 block
CCN(CC)S(=O)(=O)c1cc(NC(=O)c2ccc3c(c2)NC(=O)C(C)S3)ccc1C (configuration not stated)	u	1µM*	-2.2%	x	-30.1%	-3.1%
COc1ccc(CNCc2ccc(C)cc2)c(OC)c1	u	35.5µM*	56.2µM*	-6.3%	3.16µM*	0.7%
CC1CCC2(C1)N=C(Nc1nc3ccccc3o1)NC1=C2C(=O)CCC1 (configuration not stated)	x	x	x	x	56.2µM*	x
Cc1cc(C)c(NC(=O)COCc2cc(-c3cccs3)on2)c(C)c1	15.1%	-8.5%[59 µM]	0.7%	x	3.6%	x
Cc1cccc(C(=O)Nc2cc3c(cc2N2CCOCC2)n(C)c(=O)n3C)c1	6.2%	-2.2%[59 µM]	-31.8%	x	-7.2%	x
COC(=O)C1=C(C)NC(C)=C(C(=O)OCCN2CCN(C(c3ccccc3)c3ccccc3)CC2)C1c1cccc([N+](=O)[O-])c1 (configuration not stated)	x	u	x	-29.2%	x	x
CC(C)C[C@@H](CC(=O)N[C@@H](CCC(=O)O)CC(=O)O)NC(=O)[C@@H]1CNCC[C@H]1NC(=O)C[C@H](CCCN)NC(=O)C[C@H](CO)NC(=O)[C@@H]1CNCC[C@H]1N	x	x	x	-18.1%	x	x
C[C@]12CCC3c4ccc(O)cc4CCC3[C@@H]1CCC2=O (some centres not stated)	x	23.0%[21.5 µM]	x	18.1%	x	x
Cc1c(C)c2c(c(C)c1O)CC[C@@](C)(CCC[C@@H](C)CCC[C@@H](C)CCCC(C)C)O2	x	8.4%[21.5 µM]	x	16.7%	x	x
CCOC(=O)c1c(-c2ccc(C)cc2)csc1NC(=O)CCN1CC(C)OC(C)C1 (configuration not stated)	35.5µM*	u	22.4µM*	15.8µM*	8.91µM*	-10.6%
CCOc1ccc(CN2CCN(Cc3ccc4c(c3)c3ccccc3n4CC)CC2)cc1	u	4.47µM*	10µM*	x	22.4µM*	x
C/C=C/c1ccc(OCCCNC(C)CC)c(OC)c1 (configuration not stated)	-34.0%	u	31.6µM*	56.2µM*	1.78µM*	x
CNc1ccccc1C(C)(C)c1cc(-c2cccc(OC)c2)no1	31.8%	1.58µM*	-31.6%	1.3%	-14.0%	-27.8%
CC(=O)N1CCC(=NNc2ncc(C(F)(F)F)cc2Cl)CC1	33.4%	-17.6%	35.5µM*	u	-21.9%[57.1 µM]	x
Nc1ccc(S(=O)(=O)NC2=NCCCCC2)cc1N	8.6%	u	x	18.2%	-9.7%	-4.7%
O=C(CCc1ccc(S(=O)(=O)N2CCOCC2)cc1)N/N=C/c1ccc(O)c(O)c1O	u	7.94µM*	u	22.4µM*	79.4µM*	14.1µM*
COc1ccc(OCC(=O)NCC(c2ccc(Cl)cc2)N2CCCCC2)cc1 (configuration not stated)	23.3%	-4.3%[59 µM]	-24.2%	x	-10.6%	x
CCOC(=O)c1cc(-c2ccccc2)n(CC(=O)NCc2ccccc2OC)c1C	22.3%	-0.6%[59 µM]	-1.1%	x	-13.1%	x
CCCCC(=O)Nc1ccc(C(=O)OCc2cc(=O)n3nc(C4CC4)sc3n2)cc1	22.7%	50.7%[59 µM]	1.5%	x	-21.9%	x
O=C(O)CCn1c(SCc2cccc3ccccc23)nc2ccccc21	32.7%	14.1µM*	-5.0%	12.4%	-15.4%	x
COCCCn1c2nc3ccccc3nc2c2c(=O)n(Cc3ccc(Cl)cc3)cnc21	76.7%	-12.9%[59 µM]	4.7%	u	-5.8%	9.5%
Cc1[nH]n(-c2ccccc2)c(=O)c1-c1ccc(Cl)cc1	-14.2%	14.1µM*	-6.3%	-11.1%	79.4µM*	x
Cn1cc(C(=O)NCCc2ccccc2)c(=O)c2cc(S(=O)(=O)N3CCCCC3)ccc21	39.9%	0.3%[59 µM]	x	x	-0.7%	x
Cc1ccc(OCc2ccc(C(=O)N3CCOCC3)cc2)cc1C	30.1%	u	0.2%	35.5µM*	-12.8%	2.4%
O=C(Nc1cccc(-c2nn3c(=O)cc(N4CCNCC4)nc3s2)c1)C1CCNCC1	x	x	x	x	-29.3%	x
SMILES	HP1b chromo inh	G9a inh	BAZ2B block	Sfp inh	JMJD2A Tudor inh	L3MBTL1 block
CCOc1ccc(NC(=O)c2ccc3c(SCC(=O)O)c4c(nc3c2)CCC4)cc1	-10.9%	-35.5%[59 µM]	-16.5%	x	-32.1%	x
O=C(CN(Cc1ccccc1)C(=O)CSc1nnc(COc2ccccc2)o1)NC1CCCC1	-7.7%	10µM*	-1.7%	79.4µM*	-11.6%	-2.7%
CCCCC(c1nnnn1CC1CCCO1)N1CCN(c2nc3ccccc3s2)CC1 (configuration not stated)	61.5%	28.2µM*	50.1µM*	-9.8%	-17.8%[11.4 µM]	-1.0%
CC1CCCN(c2ccc(C(=O)Nc3ccc4c(c3)OCO4)cc2[N+](=O)[O-])C1 (configuration not stated)	u	22.4µM*	u	10.2%	u	-22.8%
CCOC(=O)c1ccccc1OC(=O)CS(=O)c1ccccc1[N+](=O)[O-] (configuration not stated)	38.8%	39.8µM*	-34.8%	0.7%	-13.3%	-8.4%
CC1CC(OCC(O)C[N+]2(C)CCOCC2)CC(C)(C)C1 (configuration not stated)	u	39.8µM*	11.3%	5.6%	-2.1%	x
CCN(Cc1ccccc1)C(=O)Cn1cnc2c1c(=O)n(C)c(=O)n2C	27.7%	-29.1%[59 µM]	-20.6%	12.4%	-5.9%	-6.4%
CCCCNC(=O)c1nn(-c2ccc(C)cc2)c(=O)n(C)c1=O	13.2%[57 µM]	-4.4%[59 µM]	-3.0%	x	-17.9%	x
CCOc1cccc(C2C(C(=O)c3ccc(C)o3)=C(O)C(=O)N2c2nccs2)c1 (configuration not stated)	20.9%	6.31µM*	u	56.2µM*	u	-12.2%
O=C(Nc1ncn[nH]1)c1ccc(Cl)cc1Cl	33.4%	u	50.1µM*	14.7%	-25.6%	u
CCOC(=O)C(=CNc1ccc(-c2ccco2)c(Cl)c1)C(=O)OCC	9.2%	x	-31.4%	28.2µM*	6.6%	-18.1%
COc1cc(CNCc2c[nH]c3ccccc23)cc(OC)c1	u	14.1µM*	56.2µM*	-3.2%	3.55µM*	-10.0%
S=C(NCCc1c[nH]c2ccccc12)NC1CCCC1	48.0%	-37.8%	u	33.7%	-10.5%	-9.4%
Cc1cc2c(s1)c1cnn(Cc3cc(Cl)ccc3F)c(=O)c1n2C	x	x	x	x	-21.2%	x
O=C(Nc1cc(-c2nc3ccccc3o2)ccc1Cl)c1ccc(N2CCCCC2)c([N+](=O)[O-])c1	-1.4%	-37.2%[59 µM]	u	x	-24.3%	x
CN(C(=O)c1ccc(C#N)cc1)c1nnc(-c2cnccn2)s1	35.6%	10.8%[12.7 µM]	-5.4%	23.0%	-8.2%	x
COc1ccccc1C(=O)COC(=O)CNC(=O)c1ccc(Br)o1	50.0%	50.1µM*	1.0%	x	-14.5%	7.1%
Cc1cc(NC(=O)CN2CCCC(C)C2)no1 (configuration not stated)	50.1µM*	x	0.8%	-13.4%	2.82µM*	u
